Data reported in PubChem BioAssay AID1159580 (chemical genetic matrix, 2015).
Where “and” joins values, the source holds several entries; their conditions need not be identical. Equal entries are not always repeated. Hit rate of the full screen: of about 5,500 compounds, about 2,000 (36%) were called active. Not shown: some 18% with an inconclusive outcome. Cut-off read from the data, not from the text of the source: active = normalized growth mostly below about 0.91 (no sharp cut-off); inconclusive = no clear call, values can overlap the other calls; inactive = mostly above about 0.92. Some of the results follow.

Assay: chemical genetic growth profiling, strain panel (AID 1159580);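 note: tested at 20 µM; growth read once vehicle control cultures reached saturation at 30 °C; 1 = growth at the plate median or of vehicle wells; lower values mean less growth of the strain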
Conditions: S. cerevisiae deletion strains, growth OD

Measured: normalized growth

Oc1ccc2c(c1)OCC1(O)Cc3cc(O)c(O)cc3C21 (stereo unspecified)
inactive: locus YAL021C, strain ccr4, stronger effect = lower value 1.03 | locus YAL026C, strain drs2, stronger effect = lower value 1.03 | locus YAL030W, strain snc1, stronger effect = lower value 1.02 | locus YBL061C, strain skt5, stronger effect = lower value 1.03 | locus YBR009C, strain hhf1, stronger effect = lower value 1.01 | locus YBR021W, strain FUR4, stronger effect = lower value 1.04 | locus YBR023C, strain chs3, stronger effect = lower value 1.03 | locus YBR171W, strain sec66, stronger effect = lower value 1.04 | locus YBR229C, strain ROT2, stronger effect = lower value 1.01 | locus YBR231C, strain swc5, stronger effect = lower value 1.01 | locus YBR279W, strain paf1, stronger effect = lower value 1.02 | locus YCL011C, strain gbp2, stronger effect = lower value 1.03 | locus YCL016C, strain dcc1, stronger effect = lower value 1.03 | locus YCL029C, strain bik1, stronger effect = lower value 1.01 | locus YCL061C, strain MRC1, stronger effect = lower value 1.02 | locus YCL069W, strain vba3, stronger effect = lower value 1.03 | locus YCR088W, strain abp1, stronger effect = lower value 1.02 | locus YDL005C, strain med2, stronger effect = lower value 1.03 | locus YDL035C, strain GPR1, stronger effect = lower value 1.03 | locus YDL040C, strain nat1, stronger effect = lower value 1.02 | locus YDL074C, strain BRE1, stronger effect = lower value 0.936 | locus YDL101C, strain DUN1, stronger effect = lower value 0.958 | locus YDL185W, strain tfp1, stronger effect = lower value 0.964 | locus YDL192W, strain arf1, stronger effect = lower value 1.01 | locus YDR001C, strain nth1, stronger effect = lower value 1.03 | locus YDR069C, strain doa4, stronger effect = lower value 1.01 | locus YDR101C, strain arx1, stronger effect = lower value 1.07 | locus YDR137W, strain rgp1, stronger effect = lower value 1.15 | locus YDR150W, strain NUM1, stronger effect = lower value 1 | locus YDR159W, strain sac3, stronger effect = lower value 1.05 | locus YDR162C, strain NBP2, stronger effect = lower value 0.976 | locus YDR195W, strain ref2 1.02 | locus YDR297W, strain sur2, stronger effect = lower value 1.02 | locus YDR318W, strain mcm21, stronger effect = lower value 0.98 | locus YDR334W, strain swr1, stronger effect = lower value 1.03 | locus YDR335W, strain msn5, stronger effect = lower value 1.01 | locus YDR388W, stronger effect = lower value 0.978 | locus YDR392W, strain spt3, stronger effect = lower value 1.03 | locus YDR502C, strain sam2, stronger effect = lower value 0.996 | locus YEL003W, strain gim4, stronger effect = lower value 1.02 | locus YEL037C, strain rad23, stronger effect = lower value 1.02 | locus YEL061C, strain CIN8 (second series), stronger effect = lower value 1.04 | locus YER015W, strain faa2, stronger effect = lower value 1.01 | locus YER016W, strain bim1, stronger effect = lower value 1.03 | locus YER110C, stronger effect = lower value 0.996 | locus YER111C, strain swi4, stronger effect = lower value 1.03 | locus YER155C, strain BEM2 (second series), stronger effect = lower value 1.03 | locus YER155C, strain BEM2, stronger effect = lower value 1.04 | locus YER167W, strain BCK2, stronger effect = lower value 1.04 | locus YFR010W, strain ubp6, stronger effect = lower value 1.02 | locus YGL078C, strain dbp3, stronger effect = lower value 0.986 | locus YGL086W, strain mad1, stronger effect = lower value 0.996 | locus YGL167C, strain pmr1, stronger effect = lower value 1.02 | locus YGL173C, strain kem1, stronger effect = lower value 1.03 | locus YGL227W, strain vid30, stronger effect = lower value 1.04 | locus YGL240W, strain doc1, stronger effect = lower value 1.02 | locus YGL248W, strain PDE1, stronger effect = lower value 0.989 | locus YGL253W, strain hxk2, stronger effect = lower value 1.02 | locus YGR078C, strain PAC10, stronger effect = lower value 0.977 | locus YGR135W, strain pre9, stronger effect = lower value 0.945 | locus YGR229C, strain SMI1, stronger effect = lower value 0.968 | locus YGR252W, strain gcn5, stronger effect = lower value 1.06 | locus YHR013C, strain ard1, stronger effect = lower value 1.07 | locus YHR027C, strain rpn1, stronger effect = lower value 1.02 | locus YHR030C, strain SLT2, stronger effect = lower value 0.995 | locus YHR079C, strain IRE1 (second series), stronger effect = lower value 0.993 | locus YHR079C, strain IRE1, stronger effect = lower value 0.992 | locus YHR094C, strain hxt1, stronger effect = lower value 1 | locus YHR129C, strain ARP1, stronger effect = lower value 0.98 | locus YHR142W, strain chs7, stronger effect = lower value 1.05 | locus YHR200W, strain rpn10, stronger effect = lower value 1.01 | locus YIL066C, strain RNR3, stronger effect = lower value 1.03 | locus YIL073C, strain SPO22, stronger effect = lower value 0.964 | locus YIL125W, strain kgd1, stronger effect = lower value 1.01 | locus YIR030C, strain dcg1, stronger effect = lower value 1 | locus YJL092W, strain hpr5, stronger effect = lower value 1.03 | locus YJL095W, strain BCK1 (second series), stronger effect = lower value 1.02 | locus YJL095W, strain BCK1, stronger effect = lower value 0.88 and 0.999 | locus YJL115W, strain asf1, stronger effect = lower value 1.04 | locus YJL129C, strain trk1, stronger effect = lower value 1.09 | locus YJL134W, strain LCB3, stronger effect = lower value 1.01 | locus YJL154C, strain vps35, stronger effect = lower value 1.03 | locus YJL164C, strain tpk1, stronger effect = lower value 1.03 | locus YJL166W, strain qcr8, stronger effect = lower value 1.02 | locus YJL168C, strain set2, stronger effect = lower value 0.983 | locus YJL187C, strain SWE1 (second series), stronger effect = lower value 0.922
